Source: PubChem BioAssay AID488977 (Johns Hopkins Ion Channel Center, 2010)
Among all 310,000 compounds or so, about 1,500 (0.48%) were called active.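 The calls were made as follows: active = initial fluorescence not abnormally high and integrated response B-score, plate-corrected, over 3 SD above library mean; inactive = the rest.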 The sample as a whole holds a higher share of actives than the screen did.

target: High affinity choline transporter 1 (Homo sapiens) (UniProt Q9GZV3); assay: allosteric activators of human choline transporter – cell-based, membrane potential dye, choline EC20, primary screen (AID 488977); conditions: CHT-expressing cells, at 10 µM, LV-AA mutant CHT in HEK293 cells; stronger effect = higher value
Sequence (Q9GZV3 whole entry, looked up): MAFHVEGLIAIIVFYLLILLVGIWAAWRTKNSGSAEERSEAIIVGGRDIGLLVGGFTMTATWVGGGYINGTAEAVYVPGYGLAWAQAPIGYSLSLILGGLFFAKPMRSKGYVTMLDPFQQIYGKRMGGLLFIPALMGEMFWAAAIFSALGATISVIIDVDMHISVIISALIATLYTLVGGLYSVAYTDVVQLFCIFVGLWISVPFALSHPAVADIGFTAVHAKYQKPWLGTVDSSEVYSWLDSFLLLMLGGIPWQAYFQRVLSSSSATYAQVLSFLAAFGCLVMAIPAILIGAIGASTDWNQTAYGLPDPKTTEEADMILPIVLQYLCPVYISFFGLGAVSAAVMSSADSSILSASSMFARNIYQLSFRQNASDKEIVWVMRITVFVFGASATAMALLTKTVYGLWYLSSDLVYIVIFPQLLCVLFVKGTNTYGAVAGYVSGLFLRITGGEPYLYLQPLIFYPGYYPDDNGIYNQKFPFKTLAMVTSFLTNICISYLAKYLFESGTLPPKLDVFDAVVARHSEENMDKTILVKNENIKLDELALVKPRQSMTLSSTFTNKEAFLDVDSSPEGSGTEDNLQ

SMILES | B-score
CCCNC(=O)c1ccc(N2CCC3(CC2)CC(c2cccc(Br)c2)=NO3)c(NC(=O)c2ccco2)c1 | inactive
Cc1cc(=O)oc2cc(OCCC[n+]3ccccc3)ccc12 | 8.55 (active)
CN(Cc1ccccc1F)C(=O)C(Cc1ccccc1)NC(=O)c1ccccc1 (stereo not drawn) | inactive
Nc1scc[n+]1Cc1cccc2cccnc12 | 6.75 (active)
CN(C(=O)c1cc2c(=O)n3ccccc3nc2s1)C1CCCCC1 | inactive
COc1ccc(C(=NN)c2ccc(OC)cc2)cc1 | inactive
Cc1ccc(Cn2cc(C(=O)NN)c(=O)c3ccc(F)cc32)cc1 | inactive
COc1nc(N=C(N)N)nc2c(C)cccc12 | 8.19 (active)
CCN1C(=O)[C@@H]2[C@@H](c3ccc(-c4ccc(OC)cc4)c(OC)c3)N3CCC[C@@]3(C(=O)OC)[C@@H]2C1=O | inactive
Cc1nnc(SCCCn2c(N3CCCCC3)nc3c2c(=O)[nH]c(=O)n3C)s1 | inactive
Cc1cc(=O)oc2ccc(OCC(=O)O)cc12 | inactive
O=S(=O)(NCCCc1ccccc1)c1ccc(Br)cc1 | inactive
Cc1ccc(-c2c[n+](CC(=O)Nc3ccccc3)c3n2CCC3)cc1 | inactive
OCCCNc1nc(-c2ccccc2)c2cc(Cl)ccc2n1 | inactive
CCN(CC)c1ccc(S(=O)(=O)N2CCCCC2)cc1NC(=O)C1=COCCO1 | inactive
Cc1cc(NC(=O)Nc2ccccc2)n(-c2ccccc2)n1 | inactive
CN1CCN(c2cc3c(cc2F)c(=O)c(C(=O)O)cn3CCF)CC1 | inactive
CC(C)CC(COCc1ccc(Cl)cc1)N1CCN(C(=O)c2ccc(C(F)(F)F)cc2)CCC1=O (stereo not drawn) | 6.29 (active)
O=[N+]([O-])c1ccc(N2CCN(S(=O)(=O)c3ccc4ccccc4c3)CC2)cc1NCc1ccco1 | inactive
COC(=O)[C@]1(C)N[C@H](c2ccc(-c3ccc(Cl)c(Cl)c3)cc2)[C@@H]2C(=O)N(C)C(=O)[C@@H]21 | inactive
Cc1cccc(N(Cc2ccccc2)C(=O)c2ccccc2F)c1 | inactive
CCN1/C(=C/c2ccc3ccc(C)cc3[n+]2CC)Sc2ccccc21 | 7.76 (active)
c1ccc2c(C[n+]3csc4ccccc43)cccc2c1 | inactive
COc1ccc(Nc2nnc(C)c3ccccc23)cc1 | inactive
CCCCCCCCn1c2c(c(=N)c3c1CCC3)CCCC2 | 12.2 (active)

SMILES | B-score
Cc1nc2ccccc2c(=O)n1Cc1ccc([N+](=O)[O-])cc1 | inactive
Cc1ccc(C(=O)NC2CCCC(C)C2C)cc1S(=O)(=O)N1CCCCC1 (stereo not drawn) | inactive
O=C(COC(=O)C1CCN(S(=O)(=O)c2ccc3c(c2)OCCO3)CC1)Nc1ccccc1OC(F)F | 6.95 (active)
COc1ccc(CCNc2cc(N3CCN(C(=O)c4ccccc4OC)CC3)ccc2[N+](=O)[O-])cc1OC | inactive
COc1ccc(S(=O)(=O)N2CCCCCC2)cc1C(=O)N(C)Cc1cccc(OC)c1OC | inactive
Cn1c(=O)[nH]c(=O)c2c1nc(N1CCN(CCO)CC1)n2CCSc1nc2ccccc2s1 | 7.66 (active)
Nc1ccccc1SC(C[N+](=O)[O-])c1ccccc1 (stereo not drawn) | inactive
Cc1cc(Nc2ccc(Br)cc2)nc2ccccc12 | inactive
O=C(Nc1ncccc1O)c1ccc(C(=O)c2ccccc2)cc1 | inactive
COc1cc2c(cc1OC)C(C(C)C)=NC(C)(C)C2 | inactive
O=C(NCC(c1ccco1)N1CCc2ccccc2C1)c1ccccc1Cl (stereo not drawn) | inactive
Cn1c(=NC(=O)c2cnccn2)sc2ccccc21 | 7.8 (active)
CCN1C(=S)N[C@@H](CCc2ccccc2)[C@H](C(=O)OC)[C@H]1C | inactive
CCCC(=O)Nc1ccc(Cl)c(NC(=O)c2ccc(Br)o2)c1 | inactive
CCN1C(=NCCc2cccnc2)N[C@@H](c2ccccc2)[C@H](C(=O)OC)[C@H]1C | 6.5 (active)
CCN1C(=O)[C@H]2[C@@H](c3ccc(-c4ccc(OC)cc4)cc3)N[C@@](Cc3ccccc3)(C(=O)OC)[C@H]2C1=O | inactive
CCCn1c(C)cc(-c2csc(NC(=O)CCc3nc4ccccc4c(=O)[nH]3)n2)c1C | inactive
Cc1ccc(C)c(OCCC(=O)Nc2cccc(S(=O)(=O)N3CCCC3)c2)c1 | inactive
CN1CCN(c2nc(Nc3ccc(O)cc3)nc3ccccc23)CC1 | 6.97 (active)
CCOc1ccc(C2c3[nH]c4ccccc4c3CCN2Cc2cn(CC)nc2C)cc1 (stereo not drawn) | inactive
C1=C(CCNc2ncnc3c2cnn3-c2ccccc2)CCCC1 | inactive
O=C(Nc1ccc(Cl)cn1)c1cnn2cccnc12 | inactive
Cc1cc2c(cc1C)[n+](C)cn2CC(O)COCC1CC=CCC1 (stereo not drawn) | 12.6 (active)
Cc1ccc2nc(NC(=O)CSc3nc(=O)n(CCCN(C)C)c4c3CCC4)sc2c1 | inactive
CCS(=O)(=O)c1cc([N+](=O)[O-])c(Sc2ccccc2N)s1 | inactive

SMILES | B-score
CCC(=O)c1ccc(N2CCN(C(=O)c3cc([N+](=O)[O-])ccc3F)CC2)c(F)c1 | inactive
COc1ccccc1-c1nnc(-c2ccc(F)cc2)o1 | inactive
O=C(NCCCc1ccccc1)C(=O)NCC1OCCN1S(=O)(=O)c1ccccc1 (stereo not drawn) | inactive
CSc1ccccc1NC(=O)c1cnc2sc(C)cn2c1=O | inactive
COc1ccc(C(=O)NCc2cn3ccccc3n2)cc1 | inactive
CC(C)c1ccc(S(=O)(=O)N2CCN(C(=O)CN3C(=O)NC(C)(c4ccccc4)C3=O)CC2)cc1 (stereo not drawn) | inactive
CCCCCCCCCCOC(=O)Cn1c(COc2ccc(C)cc2)[n+](C)c2ccccc21 | 9.75 (active)
COc1cc(C(=O)NCC(=O)NCCSc2ccc(Br)cc2)cc(OC)c1OC | inactive
COc1ccc(-c2ccc3nnc(SCC(=O)Nc4ccc(NC(C)=O)cc4)n3n2)cc1 | inactive
CC1(C)CC[C@]2(C(=O)O)CC[C@]3(C)C(=CCC4[C@@]5(C)CC[C@H](O)C(C)(C)C5[C@H](O)C[C@]43C)[C@@H]2C1 (stereo partly drawn) | inactive
O=C(Nc1ccccc1N1CCN(c2ccccc2)CC1)c1cccc(F)c1 | 7.46 (active)
Cc1cc(=O)oc2c(C)c(OC(C)C(=O)NC3CCN(Cc4ccccc4)CC3)ccc12 (stereo not drawn) | 6.43 (active)
COc1ccccc1N(C)S(=O)(=O)c1ccc(Cl)c(C(=O)Nc2ccncc2)c1 | inactive
CSc1ccc(/C=N\NC(=O)CC(=O)NC(C)C)cc1 | inactive
Cn1c(=O)n(C)c2cc(C(=O)Nc3ccc4c(c3)OCO4)ccc21 | 6.95 (active)
COc1ccc(NC(=O)CN(C)C(=O)CC2CCCCC2)cc1 | inactive
COc1ccc(C2CC(=O)Nc3cc(C)c(C)cc32)c(OC)c1OC (stereo not drawn) | inactive
O=C(CCC(=O)c1cccs1)Nc1nc2ccccc2s1 | inactive
CC(C)(C)Nc1nc(-c2ccccn2)nc2ccccc12 | 6.37 (active)
CCOC(=O)C1CCN(C(=O)COC(=O)C2CCN(S(=O)(=O)c3ccc4c(c3)OCCO4)CC2)CC1 | inactive
CCCCN(CCCC)CC(O)Cn1c2ccccc2c(=O)c2ccccc21 (stereo not drawn) | 8.77 (active)
Cc1nc(N=C(N)N)nc2c(C)cccc12 | 7.11 (active)
O=C(NCc1ccccn1)c1cnc2sccn2c1=O | inactive
COc1ccc(Cl)cc1NC(=O)CN(C)C(=O)c1cc2ccccc2cc1OC | inactive
Cc1cc(OCC(=O)N(C)c2c(N)n(Cc3ccccc3)c(=O)[nH]c2=O)c(C(C)C)cc1Cl | inactive

SMILES | B-score
Cc1sc2ncnc(N3CCC(C(=O)NNC(=O)c4ccc(F)cc4)CC3)c2c1C | inactive
O=C(C[n+]1cc(-c2ccc(Cl)c(Cl)c2)n2c1CCC2)c1cccs1 | inactive
CCN(CC)CCn1c2c(c(SCC(=O)Nc3nc4ccccc4s3)nc1=O)CCCC2 | inactive
CN1C(C(=O)NCc2ccco2)CC2Cn3c(nc4ccccc43)C21 (stereo not drawn) | inactive
C=CCOc1cccc(C2C(C(=O)c3ccc(C)o3)=C(O)C(=O)N2c2nnc(C)s2)c1 (stereo not drawn) | inactive
Cc1cccc(C(=O)Nc2ccccc2N2CCN(c3ccc(F)cc3)CC2)c1 | inactive
CCN(CC(=O)Nc1cccc(S(=O)(=O)N2CCCCC2)c1)Cc1ccccc1 | inactive
Cc1ccccc1N1CCN(CCCOc2ccc3c(C)cc(=O)oc3c2)CC1 | inactive
CC(=O)Nc1ccc(C(=O)Nc2cccc(S(=O)(=O)NC3=NCCC3)c2)cc1 | inactive
Cn1cccc1C(=O)NNC(=O)COc1ccc(Br)cc1 | inactive
CCOC(=O)c1cc2ccccc2n1CC(=O)c1ccccc1 | inactive
O=C(Nc1ncccc1O)c1ccc(S(=O)(=O)N2CCCC2)cc1 | inactive
C#CCOCCOCCOCCNc1nc(N2CCN(C(=O)CCCCCCCCCCNC(=O)[C@H]([C@@H](C)CC)n3cc(CCCCN=C(N)N)nn3)CC2)nc(N2CCN(C(=O)CCCCCCCCCCNC(=O)[C@H](CO)n3cc(CCCSC)nn3)CC2)n1 | inactive
O=C(NCC(c1ccco1)N1CCc2ccccc21)c1cccc(F)c1 (stereo not drawn) | inactive
CCN1C(=O)[C@H]2[C@@H](c3ccc(-c4ccc(F)cc4)cc3)N[C@@](Cc3ccccc3)(C(=O)OC)[C@H]2C1=O | inactive
Cc1ccc(NC(=O)c2cnc(SCC(=O)NCC3CCCO3)n(C)c2=O)cc1 (stereo not drawn) | inactive
Cc1cccn2c(=O)c3cc(C(=O)N4COCC4(C)C)n(C)c3nc12 | inactive
COc1cccc(CNC(=O)C(=O)NCCC2CCCCN2S(=O)(=O)c2ccc(C)cc2)c1 (stereo not drawn) | inactive
CCOC(=O)c1cnc2sccn2c1=O | inactive
Cc1ccc(-c2cc(=O)[nH]c(NCc3ccccc3)n2)cc1 | inactive
COc1ccccc1CCC(=O)NNC(=O)c1ccncc1 | inactive
COc1ccc(C(=O)CN(C(=O)c2ccc(Cl)cc2)N2C(=O)c3ccccc3C2=O)cc1 | inactive
O=C(Nc1ccc2c(c1)OCO2)c1ccc(N2C(=O)c3ccccc3C2=O)cc1 | inactive
